Records with an inconclusive call do not appear. Calls of active or inactive are those of the source. Unless noted, the call rests on the fitted dose curve; in most records, active means well fitted curve in either direction with a large enough effect (not every such curve was filed as active); inconclusive means small, poorly fitted or top-dose-only effect, or another doubt; inactive means flat fitted curve, though single readings scatter.
Legend:
[1] = target: Lysosomal acid glucosylceramidase (Homo sapiens) (UniProt P04062); assay: Glucocerebrosidase-p2 (AID 348; in the data active means potency below about 10 µM; further: potency means the concentration at half of the fitted maximal effect); settings: purified GBA, blue fluorogenic substrate, 40 min
How it was run: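 Normal human glucocerebrosidase (0.2 nM) with blue fluorogenic substrate (80 uM final) in citrate/phosphate pH 5.9 with 10mM sodium taurocholate, 0.01% tween-20; 40 min RT, NaOH/glycine stop; fluorescence Ex 365/Em 440; AC50 from a titration from 0.6 nM upwards.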

[2] = target: Cytochrome P450 1A2 (Homo sapiens) (UniProt P05177); assay: p450-cyp1a2 (AID 410; calls by dose curve; further: potency means the concentration at half of the fitted maximal effect;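 on activity change, negative = inhibition: -100% = full effect of reference inhibitor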); settings: recombinant CYP1A2, luciferin-ME demethylation, luminescence; series mostly up to 57 µM
How it was run: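 O-Demethylation of luciferin 6' methyl ether by human CYP1A2 is monitored as luciferase luminescence. Substrate sits at Km (100uM); enzyme is 20nM. Values are scaled to 57 uM furafylline as maximal inhibition.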

[3] = Stat Signaling Pathway (AID 446); settings: ME-180 SIE beta-lactamase reporter, IL-6 stimulated, 5 h; at 7.69 µM (top of the series) unless noted;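 further: ME-180 cervical cancer cells given 40 pM IL-6 alongside compound; SIE-controlled beta-lactamase reporter measured as 460/530 nm FRET emission ratio; on the % scale 0 is the no-effect control and ±100 the full control effect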
How it was run: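 Overnight-plated ME-180 cells bearing a STAT Inducible Element beta-lactamase reporter; 5 h co-exposure to compound and 40 pM IL-6; values normalized to 300 pM IL-6 and 125 nM JAK inhibitor controls.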

[4] = target: Glucocorticoid receptor (Homo sapiens) (UniProt P04150); assay: GR-EFC Redistribution (AID 451; calls by dose curve; further: potency means the concentration at half of the fitted maximal effect); settings: CHO-K1 GR-EFC translocation, beta-gal luminescence, 2 h
How it was run: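 CHO-K1 cells expressing nuclear EA and GR-ED fragments of b-gal; compounds titrated up to 46 uM final, 2 h at 37 C. GR nuclear translocation read as complemented b-gal luminescence after 1 h RT detection.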

[5] = target: Mitogen-activated protein kinase 10 (Mus musculus) (UniProt Q61831); assay: JNK3 AlphaScreen Assay (AID 530); settings: JNK3 lysate, c-Jun phosphorylation; series mostly up to 57.1 µM;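 further: kinase came from lysate of stimulated human HepG2 cells; signal reports phosphorylation of biotinylated GST-cJun 1-79 at Ser73 with 10 µM ATP; on the % scale 0 is the no-effect control and ±100 the full control effect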
How it was run: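 Activity was read by AlphaScreen after JNK3-containing HepG2 lysate (cytokine pre-activated) phosphorylated biotinylated GST-cJun with 10 uM ATP at room temperature. Phospho-Ser73 cJun antibody with Protein-A acceptor beads provided detection.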

[6] = target: 3',5'-cyclic-AMP phosphodiesterase 4B (Homo sapiens) (UniProt Q07343); assay: qHTS Assay for Inhibitors of PDE-IV (AID 607; active means well fitted activation curve with a large enough effect in the main read-out, with a control signal flat, not every such curve was filed as active; further: % of control where 0% means no effect); settings: HEK293 ACTOne CNG channel cells, membrane potential fluorescence; series mostly up to 22.9 µM
How it was run: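 Live HEK293 cells with a modified cyclic nucleotide-gated (CNG) channel report intracellular cAMP via membrane-potential dye fluorescence (ex 535/em 590 nm). Endogenous PDE-IV was targeted. Compounds were tested at up to 22.9 uM final; RO 20-1724 100 uM served as control.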

[7] = target: Cytochrome P450 3A4 (Homo sapiens) (UniProt P08684); assay: qHTS Assay for Activators of Cytochrome P450 3A4 (AID 885; active means well fitted curve in the direction sought with a large enough effect; an effect the other way counts as inactive or inconclusive; further: nearly all actives have a fitted effect of over 65% in size); settings: recombinant CYP3A4, Luciferin-PPXE luminescence, 60 min; series mostly up to 57.1 µM
How it was run: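 Using 20nM recombinant human CYP3A4 in potassium phosphate (200mM), substrate Luciferin-PPXE at 25uM, luminescent luciferin detection followed a 60-min RT NADPH reaction; data scaled to 57 uM ketoconazole.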

[8] = target: Cytochrome P450 2D6 (Homo sapiens) (UniProt P10635); assay: qHTS Assay for Inhibitors and Substrates of Cytochrome P450 2D6 (AID 891; active means well fitted curve in the direction sought with a large enough effect; an effect the other way counts as inactive or inconclusive; further: potency means the concentration at half of the fitted maximal effect; nearly all actives have a fitted effect of over 60% in size); settings: recombinant CYP2D6, luciferin-ME EGE luminescence; series mostly up to 57.1 µM
How it was run: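 Luminescent read-out of luciferin formed by 5 nM human CYP2D6 demethylating 30 uM Luciferin-ME EGE (Km level) over 60 min at room temperature after NADPH regeneration addition. Data normalized to full inhibition by 1.43 uM quinidine.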

[9] = qHTS Assay for Lipid Storage Modulators (AID 1519; calls by dose curve); settings: Drosophila S3 cells, BODIPY lipid droplet/cell ratio, laser cytometry, cells loaded with oleic acid; for activity change, negative = inhibition: at 57.5 µM (top of the series)
How it was run: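 Cells seeded at 5,000 per well were treated with compounds over a concentration series and loaded with oleic acid (400 uM, as added). Lipid droplet fluorescence (488 nm excitation, 500-530 nm channel) was read by laser-scanning cytometry and normalized to 20 uM Triacsin C.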

[10] = Primary qHTS for small molecule stabilizers of the endoplasmic reticulum resident proteome: Secreted ER Calcium Modulated Protein (SERCaMP) assay (AID 1508630; active means well fitted curve in the direction sought with a large enough effect; an effect the other way counts as inactive or inconclusive; further: on the % scale 0 is the no-effect control and ±100 the full control effect); settings: SH-SY5Y GLuc-SERCaMP (Gaussia luciferase released on ER calcium loss) secretion, thapsigargin, luminescence; series mostly up to 38.4 µM
How it was run: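 The SH-SY5Y reporter protocol was run at 3 concentrations up to 38.3 uM (primary) or 11 concentrations (follow-up): 16 h compound, 100 nM thapsigargin for 4 h, then extracellular luciferase luminescence.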

[11] = target: Glucocorticoid receptor (Homo sapiens) (UniProt P04150); assay: GR-GFP Redistribution (AID 450;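 active means compounds whose dose series gives a full or clear partial fitted curve of increased nuclear translocation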; further: potency means the concentration at half of the fitted maximal effect); settings: U2OS GR-GFP nuclear translocation, laser cytometry, 2 h
[12] = AP1 Signaling Pathway (AID 357); settings: ME-180 AP-1-bla reporter, EGF-induced, beta-lactamase ratio, 5 h; at 7.69 µM (top of the series) unless noted; further: on the % scale 0 is the no-effect control and ±100 the full control effect
How it was run: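 ME-180 cells with beta-lactamase reporter under AP-1 response element, stimulated with EC50 EGF; compounds tested in titration series, 5 h at 37 °C. CCF4 substrate added 2.5 h at room temperature; 460/530 nm emission ratio gave %activity and AC50.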

[13] = NFAT Signaling Pathway (AID 444); settings: Jurkat NFAT-bla M1, carbachol, beta-lactamase ratio, 5 h; at 7.69 µM (top of the series) unless noted
How it was run: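 Jurkat cells with NFAT-driven β-lactamase reporter and co-expressed M1 receptor, stimulated with carbachol (final 1 uM, ~EC50), compound titration, 5 h at 37 °C. CCF4 loaded 1 h at RT; 460/530 nm ratio gave %activity and AC50.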

[14] = target: Cytochrome P450 3A4 (Homo sapiens) (UniProt P08684); assay: qHTS Assay for Inhibitors and Substrates of Cytochrome P450 3A4 (AID 884; active means well fitted curve in the direction sought with a large enough effect; an effect the other way counts as inactive or inconclusive; further: potency means the concentration at half of the fitted maximal effect; nearly all actives have a fitted effect of over 50% in size); settings: recombinant CYP3A4, Luciferin-PPXE luminescence; series mostly up to 57.1 µM
How it was run: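 Luminescent readout of luciferin produced by CYP3A4 (20 nM) dealkylation of Luciferin-PPXE, 25 uM (its KM). NADPH-driven reaction ran 60 min at RT after 10 min compound preincubation; data scaled to 57 uM ketoconazole as 100% inhibition.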

[15] = target: Cytochrome P450 2C19 (Homo sapiens) (UniProt P33261); assay: qHTS Assay for Inhibitors and Substrates of Cytochrome P450 2C19 (AID 899; active means well fitted curve in the direction sought with a large enough effect; an effect the other way counts as inactive or inconclusive; further: potency means the concentration at half of the fitted maximal effect; nearly all actives have a fitted effect of over 60% in size); settings: recombinant CYP2C19, luciferin-H EGE luminescence; series mostly up to 57.1 µM
How it was run: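 Luminescent read-out of luciferin formed from Luciferin-H EGE (10uM, equal to KM). Enzyme 5nM in 50mM KPO4; compound added, 10 min at 37C, then NADPH regenerating system for 60 min at 37C. Full inhibition defined by 57uM ketoconazole.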

[16] = Confirmation and Secondary Assay for Modulators of Hemoglobin Beta Chain Splicing at IVS2 705 locus (AID 930; active means well fitted curve in the direction sought with a large enough effect; an effect the other way counts as inactive or inconclusive;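 further: HeLa cells stably expressing the EGFP-705 splicing reporter; GFP fluorescence per well restored by corrected splicing of the IVS2-705 intron in EGFP; % of control where 0% means no effect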); settings: HeLa EGFP-705 splicing reporter, GFP fluorescence, 48 h; series mostly up to 38.3 µM
How it was run: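 HeLa cells stably carrying EGFP interrupted by mutant beta-globin intron 2 (IVS2-705) treated 2 days at 37C with compound; 500 nM antisense PNA as control. Correct splicing read as total peak GFP intensity per well by laser-scanning cytometry.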

[17] = target: Ubiquitin carboxyl-terminal hydrolase 1 (Homo sapiens) (UniProt O94782); assay: Inhibitors of USP1/UAF1: Pilot qHTS (AID 504865; active means well fitted curve in the direction sought with a large enough effect; an effect the other way counts as inactive or inconclusive;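 further: rhodamine fluorescence freed from ubiquitin-rhodamine substrate followed over time; top concentration of the series differs between compounds; on the % scale 0 is the no-effect control and ±100 the full control effect; nearly all actives have a fitted effect of over 35% in size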); settings: purified USP1/UAF1, Ub-rhodamine cleavage fluorescence; series mostly up to 54.9 µM
How it was run: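 Kinetic fluorescence assay: 1nM USP1/UAF1, 15 min compound preincubation, then 150nM Ub-Rho; 480/540 nm.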

[18] = Confirmation and Secondary Assay for Modulators of Hemoglobin Beta Chain Splicing at IVS2 654 locus (AID 910; active means well fitted curve in the direction sought with a large enough effect; an effect the other way counts as inactive or inconclusive;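 further: HeLa cells stably carrying EGFP split by mutant beta-globin IVS2-654 intron; % of control where 0% means no effect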); settings: HeLa EGFP-654 splicing reporter, GFP fluorescence, 48 h; series mostly up to 38.3 µM
How it was run: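 HeLa cells stably expressing EGFP interrupted by β-globin IVS2-654 intron, seeded overnight in Opti-MEM/2% FCS, then treated 2 days at 37 °C. Restored splicing read as total peak GFP intensity per well by laser scanning cytometry (488 nm excitation, 500–520 nm emission); 500 nM antisense PNA as control.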

[19] = measured here: cell count channel max response
[20] = measured here: lipid channel max response

Chain of 3',5'-cyclic-AMP phosphodiesterase 4B (Homo sapiens) (Q07343 whole entry, looked up): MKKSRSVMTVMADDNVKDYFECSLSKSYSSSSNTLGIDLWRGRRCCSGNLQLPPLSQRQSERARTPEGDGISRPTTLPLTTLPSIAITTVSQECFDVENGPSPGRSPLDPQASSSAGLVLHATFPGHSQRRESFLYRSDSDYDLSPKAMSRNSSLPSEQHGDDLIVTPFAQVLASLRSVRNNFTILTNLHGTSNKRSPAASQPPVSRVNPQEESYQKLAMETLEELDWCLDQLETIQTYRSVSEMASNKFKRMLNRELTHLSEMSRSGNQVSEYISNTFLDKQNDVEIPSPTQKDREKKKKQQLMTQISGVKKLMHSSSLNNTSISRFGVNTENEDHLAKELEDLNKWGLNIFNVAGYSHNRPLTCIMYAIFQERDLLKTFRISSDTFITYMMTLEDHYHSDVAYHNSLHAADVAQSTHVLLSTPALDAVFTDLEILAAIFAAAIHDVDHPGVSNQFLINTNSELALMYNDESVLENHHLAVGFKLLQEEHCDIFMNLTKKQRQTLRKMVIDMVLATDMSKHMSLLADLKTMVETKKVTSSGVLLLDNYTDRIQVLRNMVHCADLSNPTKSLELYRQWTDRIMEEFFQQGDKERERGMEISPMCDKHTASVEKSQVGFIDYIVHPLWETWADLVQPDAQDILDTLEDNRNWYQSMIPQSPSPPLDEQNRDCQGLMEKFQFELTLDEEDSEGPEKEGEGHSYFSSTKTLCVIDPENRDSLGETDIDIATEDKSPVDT
Chain of Cytochrome P450 3A4 (Homo sapiens) (P08684 whole entry, looked up): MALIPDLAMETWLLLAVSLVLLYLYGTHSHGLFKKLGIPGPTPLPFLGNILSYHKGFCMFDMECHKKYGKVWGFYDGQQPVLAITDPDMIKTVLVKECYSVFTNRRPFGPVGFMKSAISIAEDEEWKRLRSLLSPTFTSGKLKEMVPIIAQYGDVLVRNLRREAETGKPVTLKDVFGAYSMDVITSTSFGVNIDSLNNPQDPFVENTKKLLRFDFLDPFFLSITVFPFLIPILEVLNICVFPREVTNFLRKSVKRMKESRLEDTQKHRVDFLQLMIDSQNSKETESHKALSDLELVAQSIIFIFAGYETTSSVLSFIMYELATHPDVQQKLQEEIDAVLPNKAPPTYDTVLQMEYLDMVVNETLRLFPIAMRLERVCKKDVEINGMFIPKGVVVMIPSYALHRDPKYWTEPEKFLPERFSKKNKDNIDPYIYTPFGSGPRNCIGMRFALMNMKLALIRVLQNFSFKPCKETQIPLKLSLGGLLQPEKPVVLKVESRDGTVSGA
Chain of Lysosomal acid glucosylceramidase (Homo sapiens) (P04062 whole entry, looked up): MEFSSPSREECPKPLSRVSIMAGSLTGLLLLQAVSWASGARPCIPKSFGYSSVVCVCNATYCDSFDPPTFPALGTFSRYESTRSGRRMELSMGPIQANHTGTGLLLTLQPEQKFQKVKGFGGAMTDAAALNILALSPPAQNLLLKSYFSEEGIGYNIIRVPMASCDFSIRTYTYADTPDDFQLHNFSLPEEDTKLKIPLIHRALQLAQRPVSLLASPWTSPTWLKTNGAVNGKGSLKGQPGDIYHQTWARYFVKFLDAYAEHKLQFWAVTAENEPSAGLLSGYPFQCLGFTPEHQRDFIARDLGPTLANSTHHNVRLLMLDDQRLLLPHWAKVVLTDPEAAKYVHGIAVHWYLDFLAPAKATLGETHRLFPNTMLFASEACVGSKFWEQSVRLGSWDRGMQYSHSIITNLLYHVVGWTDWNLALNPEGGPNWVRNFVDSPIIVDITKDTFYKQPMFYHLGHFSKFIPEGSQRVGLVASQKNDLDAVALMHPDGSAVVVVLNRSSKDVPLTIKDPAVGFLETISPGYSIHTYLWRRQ
Chain of Glucocorticoid receptor (Homo sapiens) (P04150 whole entry, looked up, the tested form may be a part): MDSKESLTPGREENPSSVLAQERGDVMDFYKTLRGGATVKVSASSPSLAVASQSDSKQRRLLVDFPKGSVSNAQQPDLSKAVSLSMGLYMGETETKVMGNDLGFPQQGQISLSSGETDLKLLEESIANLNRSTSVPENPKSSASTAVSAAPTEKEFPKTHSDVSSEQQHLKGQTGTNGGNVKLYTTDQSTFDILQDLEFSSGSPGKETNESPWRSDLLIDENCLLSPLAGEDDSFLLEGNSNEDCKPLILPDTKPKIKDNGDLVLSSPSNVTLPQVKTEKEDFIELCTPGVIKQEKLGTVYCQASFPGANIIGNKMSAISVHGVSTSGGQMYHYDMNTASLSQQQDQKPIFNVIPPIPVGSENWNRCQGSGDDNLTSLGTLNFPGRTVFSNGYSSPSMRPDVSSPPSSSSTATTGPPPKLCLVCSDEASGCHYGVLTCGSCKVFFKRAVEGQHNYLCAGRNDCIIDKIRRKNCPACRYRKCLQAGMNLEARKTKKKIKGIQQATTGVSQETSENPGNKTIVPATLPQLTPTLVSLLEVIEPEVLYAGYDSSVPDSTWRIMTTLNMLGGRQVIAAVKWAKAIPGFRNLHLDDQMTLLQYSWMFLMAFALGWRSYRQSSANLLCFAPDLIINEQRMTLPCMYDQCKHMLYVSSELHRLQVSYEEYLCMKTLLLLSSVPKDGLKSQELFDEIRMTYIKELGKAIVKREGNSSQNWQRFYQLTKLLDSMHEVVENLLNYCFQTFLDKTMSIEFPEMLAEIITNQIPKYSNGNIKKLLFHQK
Chain of Cytochrome P450 1A2 (Homo sapiens) (P05177 whole entry, looked up): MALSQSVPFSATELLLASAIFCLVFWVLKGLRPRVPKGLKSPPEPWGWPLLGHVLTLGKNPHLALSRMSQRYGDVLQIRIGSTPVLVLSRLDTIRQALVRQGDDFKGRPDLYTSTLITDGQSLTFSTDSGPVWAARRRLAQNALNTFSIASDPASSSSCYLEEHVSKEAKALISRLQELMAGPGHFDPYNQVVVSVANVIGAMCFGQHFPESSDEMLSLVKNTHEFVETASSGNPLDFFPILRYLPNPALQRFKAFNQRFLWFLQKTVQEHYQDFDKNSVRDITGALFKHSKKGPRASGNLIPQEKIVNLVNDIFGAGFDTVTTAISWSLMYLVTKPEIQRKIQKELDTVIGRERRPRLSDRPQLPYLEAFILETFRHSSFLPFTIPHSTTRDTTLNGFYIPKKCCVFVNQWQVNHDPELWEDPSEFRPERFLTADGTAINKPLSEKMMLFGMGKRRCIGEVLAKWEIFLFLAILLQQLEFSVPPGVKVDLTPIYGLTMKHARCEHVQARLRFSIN
Chain of Cytochrome P450 2D6 (Homo sapiens) (P10635 whole entry, looked up): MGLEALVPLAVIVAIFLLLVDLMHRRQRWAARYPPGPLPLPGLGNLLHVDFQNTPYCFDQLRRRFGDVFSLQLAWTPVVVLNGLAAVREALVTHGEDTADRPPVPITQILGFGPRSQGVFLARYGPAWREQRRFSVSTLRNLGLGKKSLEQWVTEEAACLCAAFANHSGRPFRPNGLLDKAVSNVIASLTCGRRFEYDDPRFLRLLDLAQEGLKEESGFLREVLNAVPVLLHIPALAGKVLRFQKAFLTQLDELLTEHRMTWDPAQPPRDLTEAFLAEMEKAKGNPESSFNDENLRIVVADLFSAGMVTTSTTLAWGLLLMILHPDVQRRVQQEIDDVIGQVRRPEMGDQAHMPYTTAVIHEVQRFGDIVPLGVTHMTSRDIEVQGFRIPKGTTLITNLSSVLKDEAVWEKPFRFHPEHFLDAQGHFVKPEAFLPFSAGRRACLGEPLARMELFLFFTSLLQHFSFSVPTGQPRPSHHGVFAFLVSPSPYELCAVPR
Chain of Cytochrome P450 2C19 (Homo sapiens) (P33261 whole entry, looked up): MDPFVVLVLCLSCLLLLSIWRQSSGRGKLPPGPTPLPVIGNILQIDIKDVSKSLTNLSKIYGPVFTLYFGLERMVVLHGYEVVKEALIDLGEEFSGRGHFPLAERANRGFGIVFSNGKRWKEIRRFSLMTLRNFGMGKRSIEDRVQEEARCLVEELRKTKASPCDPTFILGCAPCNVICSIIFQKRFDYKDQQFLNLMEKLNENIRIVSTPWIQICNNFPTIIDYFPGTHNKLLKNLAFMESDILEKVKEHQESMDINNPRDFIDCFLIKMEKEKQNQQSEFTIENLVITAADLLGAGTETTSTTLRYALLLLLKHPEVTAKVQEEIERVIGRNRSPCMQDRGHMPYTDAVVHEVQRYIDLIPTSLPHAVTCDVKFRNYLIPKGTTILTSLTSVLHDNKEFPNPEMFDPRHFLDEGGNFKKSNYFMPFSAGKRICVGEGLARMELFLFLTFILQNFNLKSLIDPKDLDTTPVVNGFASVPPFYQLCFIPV
Chain of Ubiquitin carboxyl-terminal hydrolase 1 (Homo sapiens) (O94782 whole entry, looked up): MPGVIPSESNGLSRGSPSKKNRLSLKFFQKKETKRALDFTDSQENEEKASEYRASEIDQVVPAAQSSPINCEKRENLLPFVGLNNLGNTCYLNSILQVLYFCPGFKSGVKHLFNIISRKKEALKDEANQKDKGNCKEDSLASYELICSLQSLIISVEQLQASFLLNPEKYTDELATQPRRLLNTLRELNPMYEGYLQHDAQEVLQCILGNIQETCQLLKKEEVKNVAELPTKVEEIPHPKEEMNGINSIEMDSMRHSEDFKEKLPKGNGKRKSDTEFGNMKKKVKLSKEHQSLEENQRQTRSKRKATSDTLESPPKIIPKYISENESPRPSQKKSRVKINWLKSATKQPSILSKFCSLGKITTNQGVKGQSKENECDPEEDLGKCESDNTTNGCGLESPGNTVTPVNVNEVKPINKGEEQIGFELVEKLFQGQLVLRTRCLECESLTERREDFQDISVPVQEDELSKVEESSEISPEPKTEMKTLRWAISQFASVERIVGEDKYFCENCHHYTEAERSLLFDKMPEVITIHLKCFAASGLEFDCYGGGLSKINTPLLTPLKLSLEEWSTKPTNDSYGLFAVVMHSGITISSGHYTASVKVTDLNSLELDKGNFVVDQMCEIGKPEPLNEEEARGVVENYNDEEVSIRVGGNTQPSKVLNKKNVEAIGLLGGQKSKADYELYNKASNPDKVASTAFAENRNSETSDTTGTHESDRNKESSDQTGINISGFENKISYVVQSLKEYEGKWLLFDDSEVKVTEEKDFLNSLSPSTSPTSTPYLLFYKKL

Structure (SMILES) | Potency [1] | Potency [2] | activity, negative = inhibition [3] | Potency [4] | Potency [5] | Potency [6] | Potency [7] | Potency [8] | activity change, negative = inhibition [9] | max response [9, 19] [%] | max response [9, 20] [%] | outcome [10] | Potency [11] | activity change, negative = inhibition [12] | activity change, negative = inhibition [13] | Potency [14] | Potency [15] | outcome [16] | Potency [17] | Potency [18]
COc1ccc(C(=O)N2CCC3(CCCN(Cc4ccccc4)C3)CC2)cc1 | > 11.4 µM (inactive) | inactive | -10.9% (inactive) | > 46 µM (inactive) | inactive | inactive | inactive | 7.94 µM (active) | 4.53% (inactive) | 1.31 | 6.86 | inactive | – | – | – | – | – | – | – | –
N#CCCn1c(=O)c(-c2cccs2)nc2cnc(N3CCNCC3)nc21 | > 11.4 µM (inactive) | – | – | > 46 µM (inactive) | inactive | inactive | – | – | -0.055% (inactive) | 5.4 | 9.49 | inactive | > 9.22 µM (inactive) | – | – | – | – | – | – | –
COc1ccc(-c2nc3cnc(N4CCNCC4)nc3n(C)c2=O)cc1 | > 11.4 µM (inactive) | 12.6 µM (active) | – | > 46 µM (inactive) | inactive | inactive | inactive | – | 4.15% (inactive) | 15.8 | 21.9 | inactive | > 9.22 µM (inactive) | – | – | – | – | – | – | –
FC(F)(F)c1ccccc1-c1cncnc1Nc1ccccc1 | – | 25.1 µM (active) | 7.53% (inactive) | > 46 µM (inactive) | inactive | – | inactive | – | 4.42% (inactive) | 10.3 | 16.8 | inactive | > 46 µM (inactive) | -9.67% (inactive) | 9.21% (inactive) | 0.501 µM (active) | 7.94 µM (active) | inactive | inactive | –
COc1ccc(-n2c(=O)c(-c3cccs3)nc3cnc(N4CCNCC4)nc32)cc1 | > 11.4 µM (inactive) | 5.01 µM (active) | – | > 46 µM (inactive) | inactive | inactive | inactive | – | 2.69% (inactive) | 3.53 | 6.61 | inactive | > 9.22 µM (inactive) | – | – | – | – | – | – | –
CS(=O)(=O)Nc1cccc(-c2nc(NCCN3CCOCC3)c3ccccc3n2)c1 | – | 25.1 µM (active) | -7.39% (inactive) | > 46 µM (inactive) | inactive | inactive | inactive | – | 9.69% (inactive) | -5.53 | 2.51 | inactive | > 46 µM (inactive) | -21.3% (inactive) | – | – | – | inactive | – | –
CC(=O)N1CCC[C@@]2(CCN(C(=O)Nc3cccc(C#N)c3)C2)C1 | – | – | 7.98% (inactive) | > 46 µM (inactive) | inactive | inactive | – | – | 2.15% (inactive) | -7.31 | -0.637 | inactive | – | -7.34% (inactive) | 23.9% (inactive) | – | – | – | – | –
Cn1cc(C(F)(F)F)nc1-c1ccc(OC[C@@H](O)CNCCOc2ccc(O)c(C(N)=O)c2)cc1 | – | – | – | > 46 µM (inactive) | inactive | inactive | – | – | 1.54% (inactive) | -4.45 | -2.61 | inactive | > 46 µM (inactive) | -8.84% [at 38 µM] (inactive) | -4.88% [at 38 µM] (inactive) | – | – | – | – | –
COc1ccc(CNc2nc(-c3ccoc3)nc3ccccc23)c(OC)c1 | – | – | 6.96% (inactive) | > 46 µM (inactive) | inactive | inactive | – | – | 11% (inactive) | -6.93 | 2.43 | inactive | > 46 µM (inactive) | -10.8% (inactive) | -8.73% (inactive) | – | – | inactive | – | inactive
